# Bioassay records: PubChem BioAssay, National Center for Advancing Translational Sciences (NCATS)
# Compounds with a hit are over-represented: about 12% of the library has one in this group of screens.
# MARV entry inh: blocks Marburg virus binding to or entry into cells; Potency, µM (titrated, usually from 37.8 µM), for inactives: top-dose activity change, negative = inhibition, actives largely listed as inhibitors; hit rate 1.8% among 300,000; Marburg virus pseudotyped entry inhibition, cell reporter; AID 540276; calls by dose curve; tested in HEK293 cells; also: potency is read from the fitted curve at half-maximal effect; % is scaled to controls: 0 for no effect and ±100 for the full control effect
# Shiga inhibitor: inhibitors of Shiga toxin in Vero cells | inhibition, % at 38.7 µM | AID 2315 | Vero cells, Shiga toxin protein synthesis inhibition reporter | hit rate 9.2% among 290,000; in the data active = inhibition mostly above about 28%, no sharp cut-off; inactive = mostly below about 43%; also: 0% is about no effect
# Cycloheximide cs: counter-screen for Shiga toxin inhibitors: cycloheximide protein synthesis inhibition; cell reporter, cycloheximide protein synthesis inhibition counterscreen; max response, %; hit rate 12% among 300,000; in the data active = max response mostly above about 13%, no sharp cut-off; inactive = mostly below about 14%; also: read at 38.3 µM for the half of the compounds with a filed dose; 0% is about no effect
# Lassa entry inh: inhibitors of Lassa virus binding or cell entry. Lassa virus pseudotype entry inhibition, cell reporter. Potency, µM (series often up to 37.9 µM), inactives show at the top dose activity change, negative = inhibition, actives largely listed as inhibitors. hit rate 1.2% among 300,000; calls by dose curve; tested in HEK293 cells; also: potency is read from the fitted curve at half-maximal effect; % is scaled to controls: 0 for no effect and ±100 for the full control effect; nearly all actives have a fitted effect of over 50% in size
# Active calls of the source: *; ? = inconclusive; / = not tested or not shown; + = active, no number; [ ] = dose if it differs, or a comment.
SMILES,MARV entry inh,Shiga inhibitor,Cycloheximide cs,Lassa entry inh
Cc1ccc(NC(=O)CCc2c(C)nn(-c3ccc(N4CCCCC4)nn3)c2C)cc1C,?,70*,43*,-21%[46.1 µM]
c1ccc(CCNCC2COc3ccccc3O2)cc1 (stereo not drawn),/,28*,19*,/
COc1ccc2nc(NC(=O)CN3C(=O)NC4(CCCC4)C3=O)sc2c1,-6%,/,/,-17%
Clc1ccc(/C=N/Nc2nc(Cl)nc3ccccc23)cc1,?,132,23,27%
O=C(OCC(=O)c1ccc[nH]1)c1ccc2ccccc2n1,/,18,19*,/
CN(C)c1ccc(C=c2c3ccccc3n3c2cc(-c2ccccc2)[n+]3C)cc1,2.8µM*,/,/,2.8µM*
COCCN=C1NN=C(c2cc(C)n(CC3CCCO3)c2C)CS1 (stereo not drawn),5%[46.1 µM],29,-3,/
CCC(=O)C1=C(c2ccc(F)cc2)N(C(=O)CC)n2c(nnc2C2CCCCC2)S1,/,/,/,-3%[46.1 µM]
COc1cccc(NC(=O)CCc2nc3c(C)nn(-c4ccc(C)cc4)c3n(C)c2=O)c1,/,/,/,10%[46.1 µM]
O=C(N/N=C/c1cccnc1)c1ccccc1OCc1cccc(Br)c1,?,-22,-2,-15%
CCOn1c(=O)c(-c2cccs2)[n+]([O-])c2ccccc21,22%,-4,15,5%
O=C(Oc1cccc2cccnc12)c1cccs1,-6%,41,21*,?
COc1cc(/C=N/NC(=O)c2ccncc2)ccc1OCCN1CCCCC1,14%,+,35*,-2%
COc1cc(C(=O)NCC(=O)N2CCN(S(=O)(=O)c3cc(C)ccc3C)CC2)cc(OC)c1OC,/,-4,-2,/
COc1ccc(-c2ncc(CN3CCC(CO)(Cc4cccc(OC)c4)CC3)cn2)cc1,/,27,8,/
COc1ccc(Cn2c(-c3ccc(OC)cc3)nc3ccccc32)cc1,17%,12,7,3%
Cc1ccc(S(=O)(=O)N2CCN(c3cc4c(cc3[N+](=O)[O-])n(C)c(=O)n4C)CC2)cc1,23µM*,-3,-1,?
Cc1cc(=O)[nH]c(N/N=C/c2ccc(F)cc2)n1,-16%[46.1 µM],9,13*,20%[46.1 µM]
COc1ccc(N2C(=O)CSC23C(=O)N(CC(=O)NCc2ccccc2)c2ccccc23)cc1 (stereo not drawn),/,/,/,6%[46.1 µM]
O/N=C/c1ccc2ccccc2n1,?,106*,50*,20%
CC(C)Cc1cc(C(=O)NCc2ccco2)no1,/,52*,32*,/
COc1ccc(OC)c(CNS(=O)(=O)c2ccc(-c3coc(C)n3)cc2)c1,/,/,/,-13%[46.1 µM]
c1ccc(-c2nccc(-c3ccco3)n2)nc1,27%[46.1 µM],42*,22,19%[46.1 µM]
O=C(/C=C/c1ccccc1)c1ccc(NC2=NCCCS2)cc1,?,30*,26*,-2%
O=C(NC(=S)NCC1CCCO1)c1ccc(Br)o1 (stereo not drawn),6%[46.1 µM],67,30*,16%[46.1 µM]
SMILES,MARV entry inh,Shiga inhibitor,Cycloheximide cs,Lassa entry inh
Cn1c(CNc2ccccc2O)nc2ccccc21,/,76*,23*,/
COc1ccc(CCNC(=O)c2cc(C)oc2C)cc1OC,0%[46.1 µM],26,-2,-10%
Cc1cccc(/C=N/NC(=O)c2cc(-c3cccnc3)nc3ccccc23)c1,-3%[46.1 µM],9,-1,/
Cc1[nH]n(-c2ccccc2)c(=O)c1C=NCc1ccco1,/,98*,41*,/
CC1(C)NC(=O)N(CC(=O)OCC(=O)c2ccc(Br)s2)C1=O,15%[46.1 µM],/,/,11%[46.1 µM]
CNC(=S)N/N=C(\C)c1ccc2c(c1)OCCO2,?,36,19*,-1%
O=C(Nc1ccc2c(c1)CCCN2C(=O)c1cccs1)c1c(F)cccc1Cl,/,-2,-3,/
CC1(C)Cc2nc(-c3ccccc3)nc(SCC(=O)N3CCOCC3)c2CO1,/,0,-3,/
COc1ccc(CN(C2CCCCC2C)S(=O)(=O)c2ccc(S(=O)(=O)N(C)C)cc2)cc1OC (stereo not drawn),?,-8,-1,?
Cc1ccc2oc(=O)c3cc(C(=O)N4CCN(c5ccccc5F)CC4)sc3c2c1,-5%[46.1 µM],/,/,-6%[46.1 µM]
O=C(CSc1cccc[n+]1[O-])Nc1cc(S(=O)(=O)N2CCOCC2)ccc1N1CCOCC1,3%,14,49*,?
Nc1cc(-c2ccc(Br)cc2)nc2cc(-c3ccccc3)nn12,22%[46.1 µM],93*,24,27%
Cc1nc2ccc(C(=O)c3ccccc3)cc2[nH]1,17%,53*,34*,6%
CN(C)c1ccc(C=c2c3ccccc3n3c2c2c([n+]3C)CCCC2)cc1,4.5µM*,/,/,7.9µM*
O=C(CSCc1ccccc1Cl)Nc1ccc2c(c1)OCCO2,18%,95*,58*,?
O=C(CCN1CCOCC1)NNC(=O)/C(=C/c1ccccc1)NC(=O)c1ccccc1,?,-18,9,11µM*
Cc1ccc2nc(-c3ccc(N4C(=O)CC(N5CCC(C(N)=O)CC5)C4=O)cc3)sc2c1 (stereo not drawn),29%,33,26*,4%
CSc1ccc(CNc2ccccn2)cc1,?,117*,38*,-17%
Nc1c(N=Nc2ccc(-c3ccc(N=Nc4cc(S(=O)(=O)O)c5ccccc5c4N)cc3)cc2)cc(S(=O)(=O)O)c2ccccc12,14µM*,-6,19,?
Cc1ccc(N=C2C(=O)Nc3ccccc32)cc1,/,-3,-2,/
COc1ccccc1CCNC(=O)C(=O)NCC(c1ccco1)S(=O)(=O)c1ccc(C)cc1 (stereo not drawn),/,/,/,9%[46.1 µM]
COc1ccc(C2=NN(c3ccc(C=O)cc3)C(c3ccccc3)C2)cc1 (stereo not drawn),?,20,-4,?
CCCCC(=O)N/N=C/c1sccc1C,-9%,-13,9,?
COc1ccc(-c2cc(C(=O)Nc3ccccc3F)on2)cc1,/,80*,33*,/
C=CCc1ccccc1OCC(O)CNC(=O)c1ccccc1C(=O)O (stereo not drawn),11%[46.1 µM],15,9,23%[46.1 µM]
SMILES,MARV entry inh,Shiga inhibitor,Cycloheximide cs,Lassa entry inh
CSc1ccc(CNc2ccccc2)cc1,-6%,61*,29*,/
COc1ccc(-c2c(C3C4C=CCCC4(C)C(=O)N3Cc3ccccc3)ccc3ccccc23)cc1 (stereo not drawn),/,+,103*,/
CN(CCO)c1ncnc2c1sc1nc(N3CCOCC3)c3c(c12)CCC3,/,-17,-2,/
Cc1nc2sc(-c3ccccc3)cc2c(=O)n1N,/,56*,44*,/
Cc1nn(Cc2ccccc2)c(C)c1/C=N/NC(=O)c1ccncc1,/,-3,-2,/
CCCNC(=O)CCn1nc(-c2ccc(C)cc2)c2ccccc2c1=O,/,7,-1,-21%[46.1 µM]
CC1=CC(C)(C)Nc2ccc(OC(=O)CCN3C(=O)c4ccccc4C3=O)cc21,?,23,22*,?
O=C(/C=C/c1ccccc1F)c1ccoc1,-5%,123*,26*,?
CCC1CN(C(=O)N2CCC(C(=O)NCc3cccc(OC)c3OC)CC2)c2cc(C)ccc2O1 (stereo not drawn),-13%[46.1 µM],-6,-11,?
CC(=O)/C(N=Nc1ccc2c(c1)OCO2)=C(\C)O,?,108*,74*,-3%
CCOC(=O)c1c(NC(=O)c2cc(-c3ccc(Br)cc3)on2)sc(C(C)=O)c1C,?,/,/,1%[46.1 µM]
